The supplement of paper PMC11732987, “Enantioselective OTUD7B fragment discovery through chemoproteomics screening and high-throughput optimisation” (Communications Chemistry, 2025)

The molecules below were run against USP54 (UniProt Q70EL1) (assay: log2 ratio of Biotin-Ahx-Ub-VS probe labelling (fragment/DMSO); higher = less target engagement (more negative = stronger competition), active = hit call of the paper (q ≤ 0.05, log2 ratio ≤ -1)). Settings: compound concentration: 200 uM; treatment time: 3 h.
Chain of USP54 (Q70EL1 whole entry, the tested form may be a part): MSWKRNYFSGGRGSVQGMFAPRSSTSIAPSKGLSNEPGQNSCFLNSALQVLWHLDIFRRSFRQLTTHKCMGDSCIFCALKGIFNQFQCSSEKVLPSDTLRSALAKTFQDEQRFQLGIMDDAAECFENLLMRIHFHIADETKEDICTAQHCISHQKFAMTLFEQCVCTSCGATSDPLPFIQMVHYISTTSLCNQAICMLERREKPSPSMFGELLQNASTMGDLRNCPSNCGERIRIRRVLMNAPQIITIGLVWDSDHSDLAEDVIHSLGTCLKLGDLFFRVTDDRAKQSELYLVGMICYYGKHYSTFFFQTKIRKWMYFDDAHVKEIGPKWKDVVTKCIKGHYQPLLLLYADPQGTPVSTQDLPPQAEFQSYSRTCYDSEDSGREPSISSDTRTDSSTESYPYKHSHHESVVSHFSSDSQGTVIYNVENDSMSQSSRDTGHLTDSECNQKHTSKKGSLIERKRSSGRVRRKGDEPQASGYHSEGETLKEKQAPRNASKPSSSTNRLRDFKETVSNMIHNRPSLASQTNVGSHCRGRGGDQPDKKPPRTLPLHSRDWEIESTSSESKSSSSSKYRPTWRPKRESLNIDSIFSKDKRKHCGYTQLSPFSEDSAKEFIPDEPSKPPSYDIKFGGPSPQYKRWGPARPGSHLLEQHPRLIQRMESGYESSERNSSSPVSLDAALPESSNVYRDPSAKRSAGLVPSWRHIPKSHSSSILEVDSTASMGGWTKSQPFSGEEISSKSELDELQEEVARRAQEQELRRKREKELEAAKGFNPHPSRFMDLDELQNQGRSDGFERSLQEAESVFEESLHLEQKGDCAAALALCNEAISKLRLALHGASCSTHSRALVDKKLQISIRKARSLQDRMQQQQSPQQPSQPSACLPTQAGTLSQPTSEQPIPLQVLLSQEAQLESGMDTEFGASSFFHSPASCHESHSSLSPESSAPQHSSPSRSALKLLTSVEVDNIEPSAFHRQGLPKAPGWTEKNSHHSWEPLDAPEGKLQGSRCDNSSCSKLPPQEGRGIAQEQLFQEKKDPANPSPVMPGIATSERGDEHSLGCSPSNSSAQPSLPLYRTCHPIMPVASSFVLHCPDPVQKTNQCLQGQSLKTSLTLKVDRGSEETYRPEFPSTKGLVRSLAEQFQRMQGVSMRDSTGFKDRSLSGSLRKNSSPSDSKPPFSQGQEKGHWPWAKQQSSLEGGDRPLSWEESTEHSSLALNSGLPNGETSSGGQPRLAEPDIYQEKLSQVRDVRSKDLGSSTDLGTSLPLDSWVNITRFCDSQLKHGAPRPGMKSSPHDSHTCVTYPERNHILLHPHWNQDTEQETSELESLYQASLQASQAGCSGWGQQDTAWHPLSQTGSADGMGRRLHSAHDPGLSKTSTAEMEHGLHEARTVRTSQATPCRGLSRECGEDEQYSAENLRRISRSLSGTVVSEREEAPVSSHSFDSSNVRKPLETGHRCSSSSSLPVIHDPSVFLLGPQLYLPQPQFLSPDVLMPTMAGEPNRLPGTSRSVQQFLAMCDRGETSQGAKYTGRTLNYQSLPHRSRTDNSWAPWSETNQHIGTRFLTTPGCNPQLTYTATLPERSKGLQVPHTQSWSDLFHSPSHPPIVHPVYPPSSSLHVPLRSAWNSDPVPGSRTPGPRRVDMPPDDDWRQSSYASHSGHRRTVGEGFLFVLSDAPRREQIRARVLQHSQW
Outline: (§1)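 Average log2 ratios of fragment over vehicle were obtained by unpaired t-test from global-median-normalised Spectronaut label-free quantities. Proteins with ≥2 unique peptides were included. HEK293T lysate (495 µg per sample) was treated in triplicate with fragment at 200 µM or vehicle for 3 h, then with Biotin-Ahx-Ub-VS at 0.5 µM final for 1 h, and labelled DUBs were NeutrAvidin-enriched and run by diaPASEF LC-MS/MS.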

| SMILES | log2 ratio of Biotin-Ahx-Ub-VS probe labelling |
| --- | --- |
| CNC(=O)C1CCN(C(=O)CCl)CC1 | 0.32 (inactive) |
| O=C(CCl)Nc1cccc(NC(=O)c2ccccc2)c1 | -0.543 (inactive) |
| Cc1ccc(N2CCC(NC(=O)CCl)C2=O)cc1 (stereo not given) | 0.213 (inactive) |
| Cc1cccc(C(CNC(=O)CCl)N2CCOCC2)c1.Cl (stereo not given) | -0.0536 (inactive) |
| O=C(CCl)N1CCC(C(O)c2ccc(F)cc2)CC1 (stereo not given) | -0.000277 (inactive) |
| Cc1ccccc1C1(CNC(=O)CCl)CCOCC1 | 0.35 (inactive) |
| CC(O)CC1CCN(C(=O)CCl)CC1 (stereo not given) | -0.0986 (inactive) |
| COc1cc(Cl)c(C)cc1NC(=O)CCl | 0.718 (inactive) |
| Cl.O=C(CCl)NCCN1CCc2ccccc21 | 0.277 (inactive) |
| CN(C)S(=O)(=O)c1ccccc1CNC(=O)CCl | 0.535 (inactive) |
| CN1c2ccccc2C(NC(=O)CCl)CS1(=O)=O (stereo not given) | 0.66 (inactive) |
| CNC(=O)Cn1cc(NC(=O)CCl)cn1 | 0.48 (inactive) |
| Cc1ccc(N(CCC#N)C(=O)CCl)cc1C | -0.137 (inactive) |
| Cc1cccc(N2CCC(NC(=O)CCl)C2=O)c1 (stereo not given) | 0.699 (inactive) |
| Cc1ccc(CC(NC(=O)CCl)c2ccccn2)cc1.Cl (stereo not given) | 0.195 (inactive) |
| O=C(CCl)N[C@H]1CCS(=O)(=O)c2ccccc21 | -0.274 (inactive) |
| O=C(CCl)N1CCC(c2noc3cc(F)ccc23)CC1 | 0.351 (inactive) |
| C/C(=C\CNC(=O)CCl)c1cnn(C)c1.Cl | -0.0188 (inactive) |

| SMILES | log2 ratio of Biotin-Ahx-Ub-VS probe labelling |
| --- | --- |
| CN(C)C(=O)c1ccc(CNC(=O)CCl)cc1 | 0.152 (inactive) |
| Cc1nc(CNC(=O)CCl)c2ccccn12.Cl | -0.0547 (inactive) |
| O=C(CCl)NC1(c2ccc3c(c2)OCCO3)CCCC1 | 1.09 (inactive) |
| N#Cc1ccc(CNC(=O)CCl)cc1 | 0.446 (inactive) |
| CC(NC(=O)CCl)c1cc2n(n1)CCCC2.Cl (stereo not given) | 0.53 (inactive) |
| O=C(CCl)N1CC=C(c2c[nH]c3ccccc23)CC1 | 0.155 (inactive) |
| CCN1C(=O)C2CN(C(=O)CCl)CCN2C1=O (stereo not given) | -0.191 (inactive) |
| NC(=O)C1CCCN(C(=O)CCl)C1 (stereo not given) | 0.785 (inactive) |
| CC(=O)C1CCCCN1C(=O)CCl (stereo not given) | 0.498 (inactive) |
| CC1CCc2onc(CNC(=O)CCl)c2C1 (stereo not given) | 0.0792 (inactive) |
| CCC1c2ccsc2CCN1C(=O)CCl (stereo not given) | -0.451 (inactive) |
| O=C(O)C1Cc2ccccc2CN1C(=O)CCl (stereo not given) | 0.788 (inactive) |
| Cl.O=C(CCl)N[C@H]1C[C@@H](n2cccn2)C1 | -0.186 (inactive) |
| O=C(CCl)N1CCc2sccc2C1 | -0.356 (inactive) |
| CC(NC(=O)CCl)c1csc(-c2ccccc2)n1.Cl (stereo not given) | 0.348 (inactive) |
| Cc1ccc(N(C(=O)CCl)C2C=CS(=O)(=O)C2)cc1 (stereo not given) | -0.495 (inactive) |
| O=C(CCl)NCc1ccc(Cl)cc1 | -0.625 (inactive) |

The molecules below were run against USP7 (UniProt Q93009) in the same assay as above. Settings: compound concentration: 200 uM; treatment time: 3 h.
Chain of USP7 (Q93009 whole entry, looked up): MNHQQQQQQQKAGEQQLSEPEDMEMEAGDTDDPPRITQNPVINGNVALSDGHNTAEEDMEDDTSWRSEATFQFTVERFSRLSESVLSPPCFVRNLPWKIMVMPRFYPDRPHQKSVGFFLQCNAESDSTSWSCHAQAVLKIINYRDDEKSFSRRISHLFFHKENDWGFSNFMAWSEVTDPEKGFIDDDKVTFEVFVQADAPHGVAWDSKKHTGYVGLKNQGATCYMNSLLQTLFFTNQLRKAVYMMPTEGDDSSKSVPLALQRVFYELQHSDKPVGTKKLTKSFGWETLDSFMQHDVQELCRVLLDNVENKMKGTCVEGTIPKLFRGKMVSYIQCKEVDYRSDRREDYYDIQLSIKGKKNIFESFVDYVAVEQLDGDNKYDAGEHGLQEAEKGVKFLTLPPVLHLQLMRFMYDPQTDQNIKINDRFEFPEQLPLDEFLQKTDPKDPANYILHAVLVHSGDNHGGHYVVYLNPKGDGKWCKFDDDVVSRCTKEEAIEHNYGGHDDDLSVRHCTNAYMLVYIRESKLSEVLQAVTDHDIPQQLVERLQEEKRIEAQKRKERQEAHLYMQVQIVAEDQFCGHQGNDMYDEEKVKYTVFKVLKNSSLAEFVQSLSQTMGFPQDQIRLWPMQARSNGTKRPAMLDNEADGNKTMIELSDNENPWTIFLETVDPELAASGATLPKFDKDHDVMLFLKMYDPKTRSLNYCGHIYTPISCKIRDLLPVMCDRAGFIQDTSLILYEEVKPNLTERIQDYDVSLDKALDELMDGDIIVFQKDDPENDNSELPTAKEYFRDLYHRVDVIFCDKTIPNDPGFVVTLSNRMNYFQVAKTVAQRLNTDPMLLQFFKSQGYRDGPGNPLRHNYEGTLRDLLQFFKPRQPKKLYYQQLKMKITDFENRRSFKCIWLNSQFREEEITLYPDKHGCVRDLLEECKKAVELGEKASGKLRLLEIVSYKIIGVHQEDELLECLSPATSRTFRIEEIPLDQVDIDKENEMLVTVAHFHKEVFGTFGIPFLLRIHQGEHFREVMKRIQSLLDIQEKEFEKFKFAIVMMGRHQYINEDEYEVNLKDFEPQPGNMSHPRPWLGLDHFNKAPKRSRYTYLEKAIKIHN
Outline: as §1

| SMILES | log2 ratio of Biotin-Ahx-Ub-VS probe labelling |
| --- | --- |
| CNC(=O)C1CCN(C(=O)CCl)CC1 | -0.171 (inactive) |
| O=C(CCl)Nc1cccc(NC(=O)c2ccccc2)c1 | 0.0734 (inactive) |
| Cc1ccc(N2CCC(NC(=O)CCl)C2=O)cc1 (stereo not given) | -0.0706 (inactive) |
| Cc1cccc(C(CNC(=O)CCl)N2CCOCC2)c1.Cl (stereo not given) | -0.244 (inactive) |
| O=C(CCl)N1CCC(C(O)c2ccc(F)cc2)CC1 (stereo not given) | -0.0695 (inactive) |
| Cc1ccccc1C1(CNC(=O)CCl)CCOCC1 | -0.102 (inactive) |
| CC(O)CC1CCN(C(=O)CCl)CC1 (stereo not given) | -0.335 (inactive) |
| COc1cc(Cl)c(C)cc1NC(=O)CCl | -0.373 (inactive) |
| Cl.O=C(CCl)NCCN1CCc2ccccc21 | -0.711 (inactive) |
| CN(C)S(=O)(=O)c1ccccc1CNC(=O)CCl | -0.218 (inactive) |
| CN1c2ccccc2C(NC(=O)CCl)CS1(=O)=O (stereo not given) | -0.369 (inactive) |
| CNC(=O)Cn1cc(NC(=O)CCl)cn1 | -0.438 (inactive) |
| Cc1ccc(N(CCC#N)C(=O)CCl)cc1C | -1.27 (active) |
| Cc1cccc(N2CCC(NC(=O)CCl)C2=O)c1 (stereo not given) | -0.204 (inactive) |
| Cc1ccc(CC(NC(=O)CCl)c2ccccn2)cc1.Cl (stereo not given) | -0.0773 (inactive) |
| O=C(CCl)N[C@H]1CCS(=O)(=O)c2ccccc21 | -0.346 (inactive) |
| O=C(CCl)N1CCC(c2noc3cc(F)ccc23)CC1 | -1.81 (active) |
| C/C(=C\CNC(=O)CCl)c1cnn(C)c1.Cl | -0.224 (inactive) |

| SMILES | log2 ratio of Biotin-Ahx-Ub-VS probe labelling |
| --- | --- |
| CN(C)C(=O)c1ccc(CNC(=O)CCl)cc1 | 0.103 (inactive) |
| Cc1nc(CNC(=O)CCl)c2ccccn12.Cl | -0.157 (inactive) |
| O=C(CCl)NC1(c2ccc3c(c2)OCCO3)CCCC1 | -0.305 (inactive) |
| N#Cc1ccc(CNC(=O)CCl)cc1 | -0.073 (inactive) |
| CC(NC(=O)CCl)c1cc2n(n1)CCCC2.Cl (stereo not given) | -0.279 (inactive) |
| O=C(CCl)N1CC=C(c2c[nH]c3ccccc23)CC1 | -1.53 (active) |
| CCN1C(=O)C2CN(C(=O)CCl)CCN2C1=O (stereo not given) | -0.307 (inactive) |
| NC(=O)C1CCCN(C(=O)CCl)C1 (stereo not given) | -0.0546 (inactive) |
| CC(=O)C1CCCCN1C(=O)CCl (stereo not given) | -0.172 (inactive) |
| CC1CCc2onc(CNC(=O)CCl)c2C1 (stereo not given) | -0.00387 (inactive) |
| CCC1c2ccsc2CCN1C(=O)CCl (stereo not given) | -1.23 (active) |
| O=C(O)C1Cc2ccccc2CN1C(=O)CCl (stereo not given) | -0.333 (inactive) |
| Cl.O=C(CCl)N[C@H]1C[C@@H](n2cccn2)C1 | -0.218 (inactive) |
| O=C(CCl)N1CCc2sccc2C1 | -1.34 (active) |
| CC(NC(=O)CCl)c1csc(-c2ccccc2)n1.Cl (stereo not given) | -0.457 (inactive) |
| Cc1ccc(N(C(=O)CCl)C2C=CS(=O)(=O)C2)cc1 (stereo not given) | -1.19 (active) |
| O=C(CCl)NCc1ccc(Cl)cc1 | -0.206 (inactive) |
